Measurements: the supplement of paper PMC10338343
± gives the standard deviation.

Key:
[1] = tested on: MILI (PIWIL2) piRISC loaded with L1MC piRNA (26 nt); assay: pre-steady-state target cleavage rate (min^-1); guide: L1MC piRNA 5'p-UAACUAAAUACUAUGCAAGCUGUAGG; higher = faster piRNA-guided slicing of the target; details: auxiliary factor: 500 nM mouse GTSF1;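 further: 1 nM active piRISC with 0.1 nM target library at 33 °C single turnover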
Method in brief: (§1)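 Reactions were run for 0–8 or 0–960 min at 33 °C in HEPES–potassium acetate buffer, combining 1 nM active affinity-purified piRISC with one synthetic guide, […] transcribed, DNA-blocked target RNA library and, in some cases, 500 nM GTSF1 partner protein. Sequencing of uncleaved targets followed, with normalisation to depth and to weakly complementary targets. Three trials were pooled, k3 was capped at 0.0001 min^-1, and the pre-steady-state cleavage rate was taken from a burst-and-steady-state fit.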

[2] = tested on: EfPiwi piRISC loaded with L1MC piRNA (26 nt); assay: pre-steady-state target cleavage rate (min^-1); auxiliary factor: 500 nM Ephydatia muelleri Gtsf1; guide: L1MC piRNA 5'p-UAACUAAAUACUAUGCAAGCUGUAGG; MIWI and MILI are mouse PIWI proteins and EfPiwi is from a freshwater sponge; tags in brackets are library labels; higher = faster piRNA-guided slicing of the target
Method in brief: as §1

Row | Sequence | pre-steady-state target cleavage rate [1] | pre-steady-state target cleavage rate [2]
1 | UCCUGGUACAGCAUGCAUAGUAUUUAGAAA | 0.0581 ± 0.015 | 0.00215 ± 0.002
2 | UCCUGGAACAGCUUGCAUAGUAUAAUGUUA | 0.0834 ± 0.018 | 0.00416 ± 0.0026
3 | UCCUGGAUCAGCUUGCAUAGUAAUUAGAUA | 0.0994 ± 0.025 | 0.00275 ± 0.0021
4 | UCCUGCUACAGCUUGCAUAGUAUUUUGAUA | 0.142 ± 0.037 | 0.00307 ± 0.0023
5 | UCCUGCUACAGCUUGGAUAGUAUUUAGAAA | 0.0121 ± 0.0049 | 0.00242 ± 0.0021
6 | UCCUGGAACAGCUAUGCAUAGUAUUUAGUUA | 0.21 ± 0.018 | 0.0102 ± 0.0029
7 | UCCUGGAUGUGCUUGACAUAGUAUUUAGUUA | 0.0338 ± 0.009 | 0.0797 ± 0.03
8 | UCCUGCUACAGCUUCCAUAGUAUUUAGUUA | 0.0846 ± 0.028 | 0.00342 ± 0.0012
9 | UCCUCCUACAGCUUGCAUAGUAAUUACAAA | 0.18 ± 0.039 | 0.00353 ± 0.0025
10 | UCCUGCUACAGCAUGCAUAGUAUUUAGAAA | 0.188 ± 0.041 | 0.00416 ± 0.0014
11 | UCCUCCUACAGCUUGCAUAGUAAAUACAAA | 0.0608 ± 0.018 | 0.00363 ± 0.003
12 | UCCUCCUACAGCUUGCAUACUAUUUAGUAA | 0.0473 ± 0.012 | 0.00454 ± 0.0033
13 | UCCUGCUACAGCUUGCAUACUAUUUUGUUA | 0.0252 ± 0.0096 | 0.00432 ± 0.0019
14 | UCCUCCUACAGCUUGCAUAGUAUAAAGAAA | 0.0951 ± 0.023 | 0.00289 ± 0.0018
15 | UCCUGCUAGAGCUUGCAUAGUAUUUAGAUA | 0.117 ± 0.015 | 0.00536 ± 0.0018
16 | UCCUGGAUGAGCUUGCAUAGUAUUUAGAAA | 0.119 ± 0.03 | 0.00648 ± 0.0025
17 | UCCUGCUACAGCUUGCAUAGAAUUUAGAUA | 0.0657 ± 0.021 | 0.00319 ± 0.0012
18 | UCCUCCUACAGCUUGCAUAGUAUUUACUAA | 0.114 ± 0.027 | 0.00569 ± 0.003
19 | UCCUGCUACAGCUUGGAUAGAAUUUAGUUA | 0.0646 ± 0.014 | 0.0053 ± 0.0018
20 | UCCUGCAACAGCUUCCAUAGUAUUUAGUUA | 0.112 ± 0.03 | 0.00273 ± 0.0014
21 | UCCUGCUACAGCUUGCAGUAGUAUUUAGUUA | 0.00973 ± 0.0053 | 0.0051 ± 0.0024
22 | UCCUGCUACUCCUUGCAUAGUAUUUACAAA | 0.0669 ± 0.016 | 0.00249 ± 0.0023
23 | UCCUGCUACUGCUUGCAUAGUAUAUAGUUA | 0.121 ± 0.018 | 0.00619 ± 0.0031
24 | UCCUGGAACAGCUUGCAUAGUAUUUACAAA | 0.222 ± 0.048 | 0.00238 ± 0.0019
25 | UCCUGGAUGAGCUUGCUUAGUAUUUAGAUA | 0.128 ± 0.02 | 0.00382 ± 0.0029

Row | Sequence | pre-steady-state target cleavage rate [1] | pre-steady-state target cleavage rate [2]
26 | UCCUCCUACAGCUUGCAUAGUAAUUAGAAA | 0.127 ± 0.032 | 0.00474 ± 0.0026
27 | UCCUGGUUCAGCUUGCAUAGUAUUUAGAUA | 0.106 ± 0.022 | 0.00378 ± 0.002
28 | UCCUCCUUCAGCUUGCAUAGUAUUUACAAA | 0.13 ± 0.029 | 0.00379 ± 0.0027
29 | UCCUCCUACAGCUUGCAUAGUUUUAAGUUA | 0.0543 ± 0.012 | 0.00431 ± 0.0024
30 | UCCUGCUAGAGCUUGCAUAGUAUUUAGUAA | 0.161 ± 0.023 | 0.00419 ± 0.0014
31 | UCCUCCUAGAGCUUCCAUAGUAUUUAGUUA | 0.0812 ± 0.025 | 0.00302 ± 0.0014
32 | UCCUGGUACUGCUUGCAUAGUAUUUUCAAA | 0.0112 ± 0.0064 | 0.00285 ± 0.0022
33 | UCCUCCUACAGCUUGCAUACUAUUUACAAA | 0.0449 ± 0.012 | 0.0038 ± 0.0031
34 | UCCUGGUACAGCUUGCAUUGUAAUUAGUUA | 0.0918 ± 0.016 | 0.00313 ± 0.0023
35 | UCCUGGUACAGCUUGCAUAGUAUUUUGAUA | 0.0966 ± 0.025 | 0.00381 ± 0.0026
36 | UCCUCCUACUGCUUCCAUAGUAUUUAGUUA | 0.0403 ± 0.0098 | 0.0043 ± 0.0018
37 | UCCUGGAUGUCCUUGCAUAGUAUUUAGGUUA | 0.0768 ± 0.019 | 0.00393 ± 0.0033
38 | UCCUGCAACAGCUUGCAUAGUAUUUUGUUA | 0.179 ± 0.023 | 0.00469 ± 0.0013
39 | UCCUCCUACAGCUUGCAUACUAUUUAGAAA | 0.136 ± 0.043 | 0.00366 ± 0.0019
40 | UCCUGGAACAGCUUGCAUAGUAUUUAGUA | 0.191 ± 0.02 | 0.00384 ± 0.0024
41 | UCCUGCUACUCCUUGCAUAGUAUUUAGAAA | 0.0806 ± 0.019 | 0.00264 ± 0.002
42 | UCCUGGAACAGCUUGCAUAGUAUUUAAUUA | 0.102 ± 0.021 | 0.00345 ± 0.0024
43 | UCCUGGAUCAGCUUCCAUAGUAUUUAGUUA | 0.0318 ± 0.0085 | 0.00321 ± 0.0017
44 | UCCUGGAACAGCUUGCAUAGUAUUUUCAUA | 0.0434 ± 0.013 | 0.00388 ± 0.002
45 | UCCUCGAUCAGCUUGCAUAGUAUUUACAAA | 0.135 ± 0.026 | 0.00554 ± 0.003
46 | UCCUGGUACUCCUUGCAUAGUAUUUAGAAA | 0.0265 ± 0.01 | 0.00304 ± 0.0022
47 | UCCUGGAACUCGUUGCAUAGUAUUUAGAAA | 0.136 ± 0.021 | 0.00502 ± 0.004
48 | UCCUCCUACAGCUUGCAUAGUUAAUAGAAA | 0.00946 ± 0.0043 | 0.00366 ± 0.0031
49 | UCCUGGAUCUCCUUGCAUAGUAUUUAGAAA | 0.192 ± 0.031 | 0.00628 ± 0.0051
50 | UCCUCCUACAGCUUGCAUAGUAUAUAGAUA | 0.0715 ± 0.018 | 0.0051 ± 0.0025
